# Hits are enriched below; roughly 18% of the tested compounds scored in any of these assays.
# HepG2 tox: counter-screen for TGF-b inhibitors: cytotoxicity in HepG2 cells | HepG2 CAGA-GFP viability, ATP luminescence, 18 h | Potency, µM (top dose mostly 46.1 µM), actives largely listed as cytotoxic | actives 0.76% (n = 410,000) | AID 588856
#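 CellTiter-Glo luminescence gave cytotoxicity after 18 hours at 37 degrees C. The cells were HepG2 CAGA-GFP in 1% FBS DMEM, stimulated with 500 pg/mL TGF-beta after compound addition. %Activity was normalised to no-cell wells (complete cell-killing) and DMSO (no toxicity), and curves were fitted and classified.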
# TDP1 inh: TDP1 (human) enzyme inhibition. Q9NUW8. recombinant TDP1, AlphaScreen DNA substrate cleavage. Potency, µM (titrated, usually from 130 µM), actives largely listed as inhibitors. actives 0.28% (n = 350,000). AID 485290; also: nearly all actives have a fitted effect of over 40% in size
# Target sequence (Q9NUW8 whole entry, looked up): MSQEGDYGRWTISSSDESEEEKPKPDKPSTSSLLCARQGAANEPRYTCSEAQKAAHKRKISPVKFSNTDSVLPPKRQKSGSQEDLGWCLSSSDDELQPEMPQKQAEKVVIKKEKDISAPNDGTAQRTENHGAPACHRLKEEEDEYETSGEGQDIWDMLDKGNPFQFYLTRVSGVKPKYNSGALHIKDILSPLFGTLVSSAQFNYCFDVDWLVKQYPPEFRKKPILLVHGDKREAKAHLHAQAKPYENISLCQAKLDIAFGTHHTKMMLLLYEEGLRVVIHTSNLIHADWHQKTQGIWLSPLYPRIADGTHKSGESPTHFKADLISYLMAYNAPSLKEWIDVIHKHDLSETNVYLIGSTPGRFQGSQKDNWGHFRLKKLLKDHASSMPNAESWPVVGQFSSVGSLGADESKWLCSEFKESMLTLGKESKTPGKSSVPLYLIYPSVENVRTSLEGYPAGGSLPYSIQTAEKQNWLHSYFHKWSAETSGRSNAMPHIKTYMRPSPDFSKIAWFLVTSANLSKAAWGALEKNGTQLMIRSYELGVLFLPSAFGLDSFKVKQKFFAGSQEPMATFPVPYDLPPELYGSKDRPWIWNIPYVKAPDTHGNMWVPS
#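 E. coli-derived human Tdp1, 1 nM final. Cpd preinc 15 min RT; substrate 15 nM final, 5 min RT; AS bead mix 10 ug/ml final, 10 min RT. Signal loss = tyrosine-FITC cleavage. No-enzyme wells = max signal.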
# IL1B secr inh: inflammasome signaling inhibition, IL-1 beta readout | THP-1 LPS/ATP IL-1B secretion, AlphaLISA, 16 h; stronger effect = lower value | activity change, % at 57.5 µM | actives 4.7% (n = 360,000); in the data active = activity change below about -50%; inconclusive = mostly about -30% to -49%
#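 THP-1 cells pretreated 1 hr with compounds (up to 57.5 uM final), then stimulated with LPS (250 ng/mL final) plus ATP (1.25 mM final); secreted IL-1B measured by AlphaLISA after 16 hr, decreased signal indicating inhibition.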
# TGFb inhibitor: inhibitors of TGF-b signaling. HepG2 CAGA-GFP TGF-b/SMAD3 reporter, GFP fluorescence, 18 h; TGF-beta stimulated, 500 pg/mL final. Potency, µM (titrated, usually from 46.1 µM), hits mostly inhibitors. actives 1.2% (n = 410,000); also: nearly all actives have a fitted effect of over 65% in size
#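 Inhibition was scored as loss of TGF-beta-induced (500 pg/mL final, 18 hours, 37 degrees C) GFP in HEPG2 cells carrying a CAGA-GFP reporter, in DMEM with 1% FBS. Well GFP was summed per cell; Activity was normalised to unstimulated and stimulated DMSO wells, then concentration-response fitting.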
# DT40 TDP1 no CPT: qHTS for Inhibitors of human tyrosyl-DNA phosphodiesterase 1 (TDP1): qHTS in cells in absence of CPT | actives 15% (n = 420,000) | Potency, µM (series often up to 46.2 µM), most hits filed as inhibitors | AID 686978, 2013 | DT40 Tdp1-/- hTDP1 cells, no CPT, ATP luminescence, 48 h; also: nearly all actives have a fitted effect of over 55% in size
#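 Luminescent ATP content (CellTiter-Glo) served as the growth readout. Knockout chicken DT40 cells expressing human TDP1 were exposed to compounds without camptothecin for a minimum 48 hr at 37 °C.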
# TDP1 cell CPT: DT40-hTDP1 cell growth loss with CPT | actives 12% (n = 420,000) | chicken DT40 Tdp1-/-;hTDP1 cells + 20 nM CPT, ATP luminescence, 48 h | Potency, µM (titrated, usually from 46.2 µM), usual class: inhibitors | AID 686979; also: nearly all actives have a fitted effect of over 55% in size
#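 Chicken DT40 Tdp1-/- cells complemented with human TDP1, 400 cells/well, exposed to compounds plus 20 nM camptothecin for at least 48 h at 37 C; viability read as ATP content by CellTiter-Glo luminescence.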
# A number is an active result; n = inactive; u = inconclusive; x = not tested or not shown; [ ] = another dose, or the depositor's remark. Unless noted, calls follow the shape of the dose curve; as a rule, active = well fitted curve in the direction sought with a large enough effect; inconclusive = small, poorly fitted or top-dose-only effect, or another doubt; inactive = no such curve, though single readings can be large; an effect the other way counts as inactive or inconclusive.
SMILES,HepG2 tox,TDP1 inh,IL1B secr inh,TGFb inhibitor,DT40 TDP1 no CPT,TDP1 cell CPT
COc1ccc2c(c1)[C@H]1[C@H](CO2)[C@H](c2ccccc2)[C@]2(C)C(=O)N(Cc3ccc(C)cc3)CC(=O)N12,n,n,-55.6,n,u,14.6µM
COCCn1c(SCc2nc(N)nc(Nc3ccccc3C)n2)nc2ccccc2c1=O,n,n,n,n,u,u
CCOC(=O)/C=C1\NC(=O)C(C)S1 (stereo not given),n,n,n,n,n,n
CCOc1ccc(-n2c(SCc3ccc(C(=O)OC)o3)nc3c([nH]c4ccccc43)c2=O)cc1,n,n,x,n,u,23µM
O=C(CN1C(=O)C2C3C=CC(C3)C2C1=O)OCC(=O)c1ccc([N+](=O)[O-])cc1 (stereo not given),n,n,-69.4,n,u,u
C=CCOc1c(Br)cc(/C=N/NC(=O)Cc2ccc(C(F)(F)F)cc2[N+](=O)[O-])cc1OC,n,n,n,n,13µM,11.6µM
O=C(CN(C(=O)CNS(=O)(=O)c1ccccc1)c1ccc(F)cc1)NCc1ccco1,n,n[0.0935 µM],n,n,n,n
CCCc1cc(=O)oc2cc(OCC(=O)NC3CC(C)(C)NC(C)(C)C3)ccc12,n,n,n,n,n,n
CC1CN(C(=O)c2ccccc2OCc2ccccc2Cl)CC(C)O1 (stereo not given),n,n,n,n,u,u
CCC1(c2ccccc2)NC(=O)NC1=O (stereo not given),x,n,x,x,x,x
COc1ccc(OCCNC(=O)C2(C)CCN2Cc2ccc(SC)cc2)cc1 (stereo not given),n,x,n,u,16µM,u
CN(C)S(=O)(=O)c1cccc(-c2nn(-c3ccccc3)cc2/C=C2\SC(=S)NC2=O)c1,n,n,n,13µM,u,u
CC(=O)C1=C(O)C(=O)N(c2ccccn2)C1c1ccc(C)cc1 (stereo not given),n,x,n,n,n,n
CNc1nnc(SCC(=O)N2c3ccccc3NC(=O)CC2C)s1 (stereo not given),n,n,n,n,n,n
COc1cccc(CC(=O)Nc2ccc3c(c2)OC2(CCCC2)O3)c1,n,n,n,n,u,18µM
CN(C)C(C(=O)NC1CCCCC1)c1ccc(Cl)cc1 (stereo not given),n,n,n,n,u,n
Clc1ccccc1Nc1ncnc2c1nc1n2CCCCC1,n,n,x,n,u,8.2µM
COc1cc2c(cc1OC)C(c1ccccc1)N(C(=O)c1cccc(S(C)(=O)=O)c1)CC2 (stereo not given),n,n,n,n,u,n
O=C(CC[C@H]1O[C@@H](n2ccc(=O)[nH]c2=O)[C@H](O)[C@@H]1O)N[C@@H](Cc1ccccc1)C(=O)NCC1CCCO1 (stereo not given in full),n,x,n,n,n,n
C=C1CCN(C(C(=O)O)C(C)C)S(=O)(=O)c2ccccc21 (stereo not given),n,n,x,n,x,x
COc1ccccc1-c1c(C)[nH]n2c(=O)c(Cc3ccccc3)c(C)nc12,n,n,n,n,u,u
O=C1C2C3C=CC(C3)C2C(=O)N1CCN1CCN(Cc2ccc([N+](=O)[O-])cc2)CC1 (stereo not given),n,n,n,n,16.4µM,u
CCOC(=O)C1CCCN(C(=O)c2cc3c(OC)c(OC)c(OC)cc3[nH]2)C1 (stereo not given),n,x,n,n,n,u
Cc1ccc(-n2nc(C)c(C(=O)NCCCN3CCN(c4ccccc4F)CC3)c2-n2cccc2)cc1,n,n,x,u,3.66µM,3.26µM
COc1cccc(CNC(=O)c2c(OC)cc(=O)n3c2CCN(C(=O)c2cc(C)ccc2C)CC3)c1,x,x,x,x,n,n
SMILES,HepG2 tox,TDP1 inh,IL1B secr inh,TGFb inhibitor,DT40 TDP1 no CPT,TDP1 cell CPT
CCS(=O)(=O)N1CCc2cc(C(=O)N3CCN(c4cccc(C(F)(F)F)c4)CC3)ccc21,n,n,x,11µM,23µM,u
CCC1CN(C(=O)N2CCC(C(=O)NCCC3=CCCCC3)CC2)c2cc(C)ccc2O1 (stereo not given),n,n,x,u,15µM,15µM
Cc1ccc(/C=c2\sc3nc(-c4ccco4)nn3c2=O)o1,n,n,n,u,23µM,n
COc1cc(C)c(N(C(C)=O)c2ccccc2)c(C)c1,n,n,n,n,n,n
CCOC(=O)N1CCC(NC(=O)C2CCN(C(=O)c3cc4oc(C)cc4n3Cc3c(F)cccc3Cl)CC2)CC1,n,n,n,n,15µM,u
Cc1ccc2nc(NC(=O)c3cccc(-c4cc5ccccc5oc4=O)c3)sc2c1,n,n,n,n,23.1µM,14.6µM
COc1ccc(N2CCN(C(=O)c3ccc(NS(=O)(=O)c4cccc(F)c4)cc3)CC2)cc1,n,n,n,n,u,u
CCOC(=O)C1(C)C=C(Nc2ccc(C)cc2)C(=O)N1c1ccccc1 (stereo not given),n,x,x,n,u,u
Cc1ccc(Nc2cc(C)c3c(O)cccc3n2)cc1C,n,n,n,u,15µM,21µM
NS(=O)(=O)c1cccc(NC(=O)CCC(=O)c2cccs2)c1,n,x,n,n,n,n
CCOC(=O)C1(Cc2cccc(OC)c2)CCN(CC2CC=CCC2)CC1 (stereo not given),n,n,n,n,23.1µM,u
CCOc1ccc2nc(NC(=O)c3nc(SCc4ccc(C)cc4)ncc3Cl)sc2c1,n,n,x,n,n,n
Cc1c(Cl)cccc1NC(=O)CN1C(=O)CSc2ccc(S(=O)(=O)N3CCCC3)cc21,n,n,x,n,n,n
CCCCOc1ccc(CC(N)=O)cc1,x,x,x,x,n,n
CCNC(=O)Nc1ccc(-n2nc(C)c(C(=O)OCC)c2C)nc1,n,n,n,n,u,18µM
Cc1oc(-c2cccc(Cl)c2)nc1CN1CCC(C(=O)NCCCN2CCN(c3ccccc3F)CC2)CC1,n,n,x,n,3.7µM,2.9µM
OCCNCc1cc(Br)ccc1OCc1ccc(F)cc1,n,n,-80.7,n,u,u
CCCC(=O)N(c1ccc(C(=O)O)cc1)c1nc(-c2ccccc2)c(C)s1,n,n,n,n,u,n
CCCCn1cnc2cc(NC(=O)c3cc(OC)c(OC)c(OC)c3)ccc21,n,n,x,n,u,u
O=C(CSc1nc2c([nH]c3ccccc32)c(=O)n1-c1ccc(F)cc1)NCc1ccccc1,n,n,x,n,n,n
CCCN1CCN(CCCNC(=O)c2cc3c(=O)[nH]c4ccc(C)cc4c3s2)CC1,n,n,x,u,16µM,u
COc1ccc(CCNC(=O)c2ccc3c(c2)CCN3S(=O)(=O)c2ccccc2)cc1OC,n,n,x,n,u,16.4µM
Cc1cc(-n2c(C)cc(C(=O)CSc3nnnn3-c3ccc(Cl)cc3)c2C)no1,n,n,n,n,7.3µM,u
Cc1ccc(S(=O)(=O)CC(=O)Nc2nc(-c3ccccc3)cs2)cc1,n,n,n,u,21µM,n

# Screening results as filed in PubChem BioAssay.
